AMA1-RON2 inh: qHTS for Inhibitors of AMA1-RON; Towards Development of Antimalarial Drug Lead: Primary Screen; AlphaScreen AMA1-biotinylated RON2 peptide binding; Potency, µM (highest dose often 58.2 µM), for inactives: at the top dose activity change, negative = inhibition, actives largely listed as inhibitors; Plasmodium falciparum AMA1 (3D7) - RON2 peptide interaction; 0.2% of 360,000 active;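 also: 0% = vehicle wells and -100% = peptide control; nearly all actives have a fitted effect of over 45% in size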
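AMA1 (3D7) with his tag at 25 nM final met compounds first, then biotinylated RON2 peptide at 25 nM; detection used donor plus acceptor beads, 10 µg/mL apiece, read by AlphaScreen after 30 min at room temperature.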
HCV inh: qHTS Assay for Inhibitors of Hepatitis C Virus (HCV) | Huh7.5.1 HCVcc-Cre infection, luciferase reporter, 44 h | Potency, µM (doses to about 41.8 µM), for inactives: at the top dose activity change, negative = inhibition, hits mostly inhibitors | 3.4% of 340,000 active | AID 651820, 2012; also: % is scaled to controls: 0 for no effect and ±100 for the full control effect
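HCVcc-Cre virus at an moi near 0.5 was added right after compound to cells cultured 4 h from seeding (1,000 cells/well). Luciferase activity was determined 44 h later, 15 min after substrate addition at RT.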
NS1 function inh: qHTS Assay for Inhibitors of Influenza NS1 Protein Function; Potency, µM (series often up to 46.1 µM), without a hit: at the highest dose activity, positive = more growth; AID 2326, 2010; 0.4% of 270,000 active; calls by dose curve; also: actives are rising curves; nearly all actives have a fitted effect of over 50% in size
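Recovery from NS1-induced slow growth read by OD600 in budding yeast switched to galactose assay medium (pH 6.0, -URA) at 1:100 dilution. Compound 23 nl per well; the matching strain lacking NS1 serves as control.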
Pf growth 96h: Primary qHTS for delayed death inhibitors of the malarial parasite plastid, 96 hour incubation. AID 504834, 2011. P. falciparum luciferase reporter growth, 96 h. Potency, µM (top dose mostly 28.7 µM), inactives show at the top dose activity change, negative = inhibition, most hits filed as inhibitors. 6.9% of 320,000 active; also: % is scaled to controls: 0 for no effect and ±100 for the full control effect
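Compounds incubated with erythrocytes infected by luciferase-expressing P. falciparum (2% hematocrit, 0.05% parasitemia final) for 96 hours, 37 C in 5% CO2. Growth inhibition scored as decreased luciferase luminescence.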
SARS PLP yeast: qHTS of Yeast-based Assay for SARS-CoV PLP. Potency, µM (highest dose often 32.9 µM), for the others: at the top dose activity, positive = growth rescue, hits mostly activators. 0.19% of 330,000 active. AID 485353, 2010. S. cerevisiae expressing SARS-CoV PLpro, growth rescue; calls by dose curve; also: 0% is about no effect; nearly all actives have a fitted effect of over 55% in size
Pf growth 48h: Primary qHTS for delayed death inhibitors of the malarial parasite plastid, 48 hour incubation. P. falciparum luciferase growth in erythrocytes, 48 h. Potency, µM (series often up to 28.7 µM), for inactives: at the top dose activity change, negative = inhibition, actives largely listed as inhibitors. 5.9% of 310,000 active; also: % is scaled to controls: 0 for no effect and ±100 for the full control effect
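In quantitative HTS format, infected erythrocytes bearing luciferase-reporter parasites were treated for a single generation at 37 C. Luminescence after adding detection reagent served as the growth measure.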
The depositor's hits bear a star; ? = inconclusive; . = no result given; [ ] = dose if it differs, or a comment. The list is not random: actives were taken first. Their share in the collection is about 12%. Unless noted, calls follow the shape of the dose curve; as a rule, active = well fitted curve in the direction sought with a large enough effect; inconclusive = small, poorly fitted or top-dose-only effect, or another doubt; inactive = no such curve, though single readings can be large; an effect the other way counts as inactive or inconclusive. Potency is read from the fitted curve at half-maximal effect.

SMILES	AMA1-RON2 inh	HCV inh	NS1 function inh	Pf growth 96h	SARS PLP yeast	Pf growth 48h
CC1=C(C(=O)OC2CCCCC2)C(c2ccc(O)cc2)NC(=O)N1 (centres undefined)	5%	8%	29%	0%	-2%	2%
COCCn1c(N)c(N(Cc2ccccc2)C(=O)c2oc3ccccc3c2C)c(=O)[nH]c1=O	-20%	14%	.	?	1%	?
COc1ccccc1-n1c(=O)[nH]c2c(C(N)=O)nc(CC(C)C)nc21	11%	-3%	-3%	?	14%	.
CCc1[nH]nc2c1C1(CCN(C(=O)OCc3ccccc3)CC1)C(C#N)=C(N)O2	-1%	0%	-1%	0.19µM*	-3%	-26%
CN1C(=O)C(C)(C)c2cc(S(=O)(=O)N3CCC(C(=O)NCc4ccc(F)cc4)CC3)ccc21	0%	-9%	-21%	13µM*	1%	?
Cc1noc(C)c1S(=O)(=O)Nc1ccc(C(=O)Nc2ccc(OC(F)(F)F)cc2)cc1	19%	14µM*	24%	?	1%	-20%
COc1ccc(CNC(=O)c2cc3ccccc3oc2=O)cc1	0%	10%	-4%	151%	2%	30%
O=C(CSc1nc2ccccc2s1)Nc1cc(S(=O)(=O)N2CCOCC2)ccc1O	-15%	5%	2%	?	13µM*	16%
COc1ccc(/C=C2\Sc3ccc(C(=O)NC4CC4)cc3N(C)C2=O)cc1OC	-15%	?	10%	-1%	-4%	?
COc1ccc(NC(=S)N2CCN(S(=O)(=O)c3ccc(OC)cc3)CC2)cc1	-13%	-7%	11%	0%	-4%	?
OC(Cn1cnnc1)c1ccccc1 (centres undefined)	-26%	-1%	0%	27%	-1%	.
COc1ccc(C(CC(=O)N2CCN(c3ccccc3)CC2)c2c(OC)cc(OC)c3ccc(=O)oc23)cc1 (centres undefined)	-13%	-22%	?	8.3µM*	1%	7.4µM*
S=C(CN1CCCC1=S)NCCc1ccccc1	38%	16%	-66%	8%	-2%	-9%
Cc1ccc(NC(=O)CSc2nc3c([nH]c4ccccc43)c(=O)n2C)cc1	-5%	6%	-3%	68%[1.15 µM]	1%	32%[1.15 µM]
CCN(CC)C(=O)CSc1nc2cc3c(cc2c(=O)n1Cc1ccco1)OCO3	-9%	10µM*	.	8%	-1%	-34%
CCc1ccc(NC(=O)CC2C(=O)N(c3ccc(C)cc3)C(=O)N2CCc2ccncc2)cc1 (centres undefined)	2%	-2%	.	-4%	2%	15µM*
N=c1n(CCN2CCCCC2)c2ccccc2n1CC(=O)c1cccc([N+](=O)[O-])c1	-3%	?	12%	?	.	1.9µM*
CCCC1=Nc2cc(C(=O)NCCCOCC)ccc2Sc2ccccc21	-3%	?	-2%	13µM*	-4%	?
O=C(O)C1CCc2nc(NCc3ccccc3)nc(NCc3ccccc3)c2C1 (centres undefined)	-8%	15%	.	.	.	.
COc1cccc(CN2CCN(Cc3c(C)nn(C(C)C)c3C)CC2CCO)c1 (centres undefined)	29%	3%	6%	10µM*	-1%	-1%
CC1NC2(C(=O)N(Cc3ccccc3)c3ccccc32)C2C(=O)N(c3ccccc3)C(=O)C12 (centres undefined)	-4%	12%	-58%	12µM*	10%	?
COc1cccc2sc(N3CCN(C(=O)c4ccco4)CC3)nc12	-15%	-16%	.	?	7%	9.3µM*
CCOC(=O)c1ccc2c(c1)nc(SCC(=O)c1cc3ccccc3o1)n2CC	11%	?	7%	?	5%	.
COc1cc(/C=N/N=C/c2cc(OC)c(O)c(OC)c2)cc(OC)c1O	-12%	37%	-6%	4.1µM*	2%	10µM*
O=C(Nc1ccc(NC(=O)C2CCCCC2)nc1)c1cccc(F)c1	-10%	-13%	2%	2%	15%	?
SMILES	AMA1-RON2 inh	HCV inh	NS1 function inh	Pf growth 96h	SARS PLP yeast	Pf growth 48h
C=CCOc1ccccc1CN1CCC(Oc2ccc(C(=O)N3CCCCC3)cc2)CC1	-5%	.	-5%	10µM*	-1%	37%
O=C(Nc1cc(C(F)(F)F)ccc1N1CCCC1)C1CCCO1 (centres undefined)	50%	-19%	.	-20%	0%	-9%
Cc1cc(NC(=O)Nc2ccccc2F)ccc1Br	-8%	13µM*	-3%	?	-2%	427%
CCOC(=O)CC1C(=O)NCCN1S(=O)(=O)c1ccc(NC(C)=O)cc1 (centres undefined)	0%	8%	10%	0%	-2%	-9%
COc1cccc(CNc2ccc(F)c(Cl)c2)c1OC	-8%	0%	-61%	10µM*	-2%	.
CCc1ccccc1N(C(=O)CNC(=O)c1ccco1)C(C(=O)NC1CCCC1)c1cccnc1 (centres undefined)	-7%	?	3%	17%	0%	6%
CN(CC(=O)Nc1cccc(F)c1)C(=O)CCCNC(=O)c1ccc(Cl)cc1	0%	2%	.	125%	-3%	132%
Cc1ccc(C2(c3noc(CN4CCC(c5ccncc5)CC4)n3)CCCC2)cc1	?	10µM*	-5%	12µM*	-1%	?
O=C(Nc1ccc(N2CCOCC2)c(S(=O)(=O)Nc2ccccc2Cl)c1)c1ccc(=O)[nH]n1	14%	24%	.	.	.	.
COCCCN(C(=O)Nc1ccc(C)c(C)c1)C(C)c1ccccn1 (centres undefined)	73%	-10%	-14%	13µM*	1%	.
O=C(C1CC1)N(CCN(C(=O)C1CC1)c1ccccc1)c1ccccc1	3%	-13%	3%	-6%	-3%	0.0026µM*
O=[N+]([O-])c1ccc(C[n+]2cccc(O)c2)cc1	2%	2%	.	50%	-6%	22%
O=C(O)c1cccc(S(=O)(=O)N2CCCC2)c1	-1%	.	-2%	-3%	2%	-1%
COC(=O)C(CCSC)NC(=O)c1cc2c(n(-c3ccccc3)c1=O)CC(C)(C)CC2=O (centres undefined)	0%	15%	-1%	3.7µM*	5%	-20%
